From PubChem BioAssay (Tox21)
Results filed as inconclusive are left out. A number with no mark means an inactive call. Activity calls are given as the source filed them. The call rests on the fitted dose curve; in most records, active means well fitted curve in the direction sought with a large enough effect in the signal ratio in the repeat runs (not every such curve was filed as active); inconclusive means weak or mixed curves, or effect the other way; inactive means no such curve, though single readings can be large or run the other way; the % refers to the signal ratio.
On the % scale 0 is the no-effect control and ±100 the full control effect.

What follows are compounds tested against Estrogen receptor (Homo sapiens) (UniProt P03372) (assay: qHTS assay to identify small molecule antagonists of the estrogen receptor alpha (ER-alpha) signaling pathway (AID 743069)). Details: HEK293 ER-alpha-UAS-bla, beta-lactamase ratio, antagonist mode; series mostly up to 69.4 µM; activity, negative = inhibition: at the top concentration.
Estrogen receptor (Homo sapiens), sequence (P03372 whole entry, looked up): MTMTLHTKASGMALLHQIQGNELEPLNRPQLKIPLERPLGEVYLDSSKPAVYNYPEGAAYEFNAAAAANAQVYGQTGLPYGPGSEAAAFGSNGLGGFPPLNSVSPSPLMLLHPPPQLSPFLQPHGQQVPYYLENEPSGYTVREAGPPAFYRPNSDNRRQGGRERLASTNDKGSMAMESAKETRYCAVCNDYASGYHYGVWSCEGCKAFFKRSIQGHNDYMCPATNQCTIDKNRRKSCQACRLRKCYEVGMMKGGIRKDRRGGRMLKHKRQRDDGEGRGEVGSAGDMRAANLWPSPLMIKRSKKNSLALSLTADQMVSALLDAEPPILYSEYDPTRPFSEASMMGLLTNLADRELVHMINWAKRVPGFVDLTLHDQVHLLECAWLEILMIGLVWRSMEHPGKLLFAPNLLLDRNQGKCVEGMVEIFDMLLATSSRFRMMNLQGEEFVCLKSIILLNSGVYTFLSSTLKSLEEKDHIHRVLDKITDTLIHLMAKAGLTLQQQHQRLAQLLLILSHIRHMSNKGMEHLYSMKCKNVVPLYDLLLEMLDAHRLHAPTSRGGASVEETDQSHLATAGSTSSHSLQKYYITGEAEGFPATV
Description: National Center for Advancing Translational Sciences [NCATS]
NIH Chemical Genomics Center [NCGC]
U.S. Environmental Protection Agency [EPA]
National Institutes of Environmental Health Sciences [NIEHS]
National Toxicology Program [NTP]
U.S. Food and Drug Administration [FDA]
Estrogen receptor (ER), a nuclear hormone receptor, plays an important role in development, metabolic homeostasis and reproduction. Two subtypes of ER, ER-alpha and ER-beta have similar expression patterns with some uniqueness in both types. Endocrine disrupting chemicals (EDCs) and their interactions with steroid hormone receptors like ER causes disruption of normal endocrine function. To identify the compounds that inhibit ER signaling, an ER-alpha-UAS-bla GripTiteTM cell line (Invitrogen, Carlsbad, CA, USA) containing a beta-lactamase reporter gene under the control of an Upstream Activator Sequence (UAS) stably integrated into HEK293 cells was used to screen the Tox21 10K compound library.
Tox21 Assay Protocol Summary:
ER-alpha-bla cells were cultured in assay medium containing 2% charcoal stripped FBS overnight in the culture flasks before the assay was performed. The cells were dispensed at 5,000 cells/5 uL of assay medium per well into black wall/clear-bottom 1536-well plates using a Multidrop Combi (ThermoFisher Scientific, Waltham, MA) dispenser. After the assay plates were incubated at a 37C and 5% CO2 for 4 hr, 23 nL of compounds dissolved in DMSO, positive controls or DMSO only was transferred to the assay plate by a Pintool station (Kalypsys, San Diego, CA), followed by addition of 1 uL of 17beta-estradiol in assay medium using a Flying Reagent Dispenser (Aurora Discovery, San Diego, CA). The plates were incubated at 37C and 5% CO2 for 18 hr. Then 1 uL of LiveBLAzerTM B/G FRET substrate was added using a Flying Reagent Dispenser, the plates were incubated at room temperature for 2 hours, and fluorescence intensity was measured by an Envision plate reader (PerkinElmer, Shelton, CT).
With `CCN(CCO)CCO` the “activity, negative = inhibition” value was -9.21%.
For `CS(=O)(=O)c1ccc(C(=O)C2C(=O)CCCC2=O)c(Cl)c1COCC(F)(F)F`, the “activity, negative = inhibition” value was 22.2%.
In the case of `O=C(O)C(Br)(Br)Br`, the “activity, negative = inhibition” value was 11%.
Work on `Brc1c(Br)c(Br)c(Br)c(Br)c1Br` yielded an activity, negative = inhibition of -6.9% [at 6.71 µM].
With `OCC(Cl)CCl` (stereo not given) the “activity, negative = inhibition” value was -2.9%.
In the case of `O=c1[nH]oc2c1CCNC2`, the “activity, negative = inhibition” value was 4.04%.
For `Clc1nc(Cl)nc(Nc2ccccc2Cl)n1`, the “activity, negative = inhibition” value was -7.3%.
For `CCNc1nc(Cl)nc(NC(C)(C)C)n1`, the “activity, negative = inhibition” value was -11.3%.
In the case of `NCCOS(=O)(=O)O`, the “activity, negative = inhibition” value was -15.5%.
With `CCN[C@@H](C)Cc1ccccc1` the “activity, negative = inhibition” value was -13.3% [at 79.1 µM].
In the case of `O=P(O)(O)CN(CP(=O)(O)O)CP(=O)(O)O`, the “activity, negative = inhibition” value was -5.28% [at 32.6 µM].
With `COc1cccc([C@@]2(O)CCCC[C@@H]2CN(C)C)c1` the “activity, negative = inhibition” value was -4.85%.
With `CCN(CC)CCOC(=O)C(O)(c1ccccc1)c1ccccc1` the “activity, negative = inhibition” value was -5.43%.
`CC(C)(N)Cc1ccc(Cl)cc1` was tested, and the “activity, negative = inhibition” value was 2.12%.
`Cn1c(N)nc2c3cccnc3ccc21` was tested, and the “activity, negative = inhibition” value was 14.4%.
With `BrCc1ccc(Br)cc1` the “activity, negative = inhibition” value was 6.51%.
`CCOP(=O)(CN(CCO)CCO)OCC` was tested, and the “activity, negative = inhibition” value was 8.44%.
`C=CCCC#N` was tested, and the “activity, negative = inhibition” value was 2.79%.
In the case of `O=C1C2CC=CCC2C(=O)N1SC(Cl)(Cl)Cl` (stereo not given), the “activity, negative = inhibition” value was 18.4%.
In the case of `COc1cc(CC(C)N)cc(OC)c1OC` (stereo not given), the “activity, negative = inhibition” value was -8.68% [at 79.1 µM].
`c1cncc([C@@H]2CCCCN2)c1` was tested, and the “activity, negative = inhibition” value was -14.4%.
For `ClCOCCl`, the “activity, negative = inhibition” value was -6.7% [at 79.1 µM].
In the case of `ClC1=C(Cl)C2(Cl)C(CBr)CC1(Cl)C2(Cl)Cl` (stereo not given), the Potency was “inactive”.
In the case of `CCC(C)(C#N)N=NC(C)(C#N)CC` (stereo not given), the “activity, negative = inhibition” value was 17.5%.
With `CCOC(=O)CC(SP(=S)(OC)OC)C(=O)OCC` (stereo not given) the Potency was “inactive”.
In the case of `COP(=O)(O)OC`, the “activity, negative = inhibition” value was 14.8% [at 79.1 µM].
In the case of `CC(Cc1ccccc1)NCCn1cnc2c1c(=O)n(C)c(=O)n2C` (stereo not given), the “activity, negative = inhibition” value was 10.1%.
For `CCSC(=O)Cl`, the “activity, negative = inhibition” value was -5.36% [at 79.1 µM].
With `CC[C@H](N)c1ccccc1` the “activity, negative = inhibition” value was -7.91%.
For `CCNc1nc(NCC)nc(SC)n1`, the “activity, negative = inhibition” value was 11%.
For `ClCC1CO1` (stereo not given), the Potency was “inactive”.
For `C=C(Cl)CCl`, the “activity, negative = inhibition” value was 18.1%.
In the case of `ClC(Cl)(Cl)Cl`, the Potency was “inactive”.
For `C[C@H](CN1CCOCC1)C(C(=O)N1CCCC1)(c1ccccc1)c1ccccc1`, the “activity, negative = inhibition” value was -11.9% [at 79.1 µM].
For `C/C(=N\NC(=O)Nc1cc(F)cc(F)c1)c1ncccc1C(=O)O`, the “activity, negative = inhibition” value was -2.52%.
In the case of `N#CN=C1SCCN1Cc1ccc(Cl)nc1`, the “activity, negative = inhibition” value was 10.6%.
For `NC(=O)OCCCc1ccccc1`, the “activity, negative = inhibition” value was -2.82%.
For `C#CCOC(=O)/C=C(C)/C=C/CC(C)CCCC(C)C` (stereo not given), the “activity, negative = inhibition” value was -18.1%.
In the case of `CC(C)[N+](C)(CCC(C(N)=O)(c1ccccc1)c1ccccc1)C(C)C`, the “activity, negative = inhibition” value was -5.04% [at 32.6 µM].
With `CCCC[N+](=O)[O-]` the “activity, negative = inhibition” value was -34.6%.
